Measurements reported in PubChem BioAssay AID687001 (Broad Institute, 2013).
Potency and affinity values are given separately.

Each compound was assayed against Protein S100-A4 (Homo sapiens) (UniProt P26447) (assay: S100A4-myosin IIA binding inhibitor potency, dose response, biochemical, fluorescence polarization, cherry-picked hits (AID 687001;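 further: 0% = DMSO neutral control wells and -100% = TFP positive control wells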)). Settings: FP, S100A4/TAMRA-myosin IIA peptide binding; series mostly up to 11 µM; activity change, negative = inhibition: at the top concentration;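 active means signal-lowering compounds whose fitted half-maximal concentration is at or below twice the top tested dose in every run; inconclusive means runs disagree, flat 30 to 70% inhibition, or poor curve fit; inactive means the rest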.
Protein S100-A4 (Homo sapiens), sequence (P26447 whole entry, looked up): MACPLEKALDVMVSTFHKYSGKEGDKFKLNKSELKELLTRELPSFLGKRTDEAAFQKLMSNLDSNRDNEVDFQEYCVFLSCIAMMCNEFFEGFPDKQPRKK

Activity change, negative = inhibition, inactive:
CCCC(=O)Nc1ccc2c(c1)OC[C@@H](C)N(Cc1ccncc1)C[C@H](C)[C@H](OC)CN(C)C2=O -1.51%
C[C@@H]1CN([C@H](C)CO)C(=O)c2cc(-c3ccc(F)cc3)cnc2O[C@H]1CN(C)Cc1cncnc1 10.5%
Fc1ccc(Nc2nc(N3CCOCC3)nc(N3CCOCC3)n2)cc1 -2.81%
Cc1ccc(S(=O)(=O)N(C)C[C@H]2OCCCC[C@@H](C)Oc3ccc(NS(=O)(=O)c4c(C)noc4C)cc3C(=O)N([C@@H](C)CO)C[C@H]2C)cc1 33.5%
CCCN1[C@H](CO)[C@H](c2ccc(C3=CCCCC3)cc2)[C@@H]1CNS(C)(=O)=O 7.85%
Cc1ccc(C(=O)N2CCN(c3ccc4c(c3)C3CC4CCN3C(=O)OCc3ccccc3)CC2)cc1 (centres undefined) -0.205%
CC(OC(=O)C1CC(=O)N(Cc2ccco2)C1)C(=O)Nc1ccc(F)cc1Cl (centres undefined) -1.03%
C[C@@H]1CN([C@@H](C)CO)C(=O)c2cc(NC(=O)CCC(F)(F)F)ccc2O[C@@H]1CN(C)C(=O)Nc1ccc(F)cc1 0.783%
Cc1cc(C)c(NC(=O)CS(=O)CC(=O)NCCN2CCCCCC2)c(C)c1 (centres undefined) 2.36%
CCOC(=O)[C@]12CCCC=C1N(Cc1ccc3c(c1)OCO3)C(=O)[C@H](CC(=O)NCC1CCCCC1)C2 -3.59%
CCOc1ccc(C2C(C(=O)c3ccco3)=C(O)C(=O)N2CCN2CCOCC2)cc1OCC (centres undefined) 3.37%
Cc1ccc(S(=O)(=O)NCCC(=O)NCc2ccccn2)cc1 2.35%
CN1c2ccc(-c3cccc(C#N)c3)cc2[C@H]2[C@H](CCN2S(=O)(=O)c2ccccc2F)[C@H]1CO 10.8%
COc1ccc(-n2ncc3c2CC(C)(C)CC3NC(=O)CCc2c(C)nn(C)c2C)cc1 (centres undefined) -0.643%
O=C(CSc1nnc(NC(=O)C2CC2)s1)NCc1ccccc1Cl -2.66%
CC(C)C#Cc1cnc2c(c1)C(=O)N([C@H](C)CO)C[C@H](C)[C@H](CN(C)C(=O)Nc1ccc(F)cc1)O2 -1.53%
COc1ccc(CN2CC3(CN(C(=O)c4ccccc4)C3)c3c([nH]c4cc(OC)ccc34)[C@H]2CO)cc1 16.1%
COc1ccc2c(c1)C=CC1(O2)N(CCO)c2ccccc2C1(C)C (centres undefined) 112%
O=C(C[C@@H]1C[C@H]2c3cc(NS(=O)(=O)c4ccccc4)ccc3O[C@H]2[C@@H](CO)O1)N1CCOCC1 2.46%
C[C@@H]1CN([C@H](C)CO)C(=O)CCCn2nncc2CO[C@@H]1CN(C)S(=O)(=O)c1ccc2ccccc2c1 -2.22%
C[C@H]1CN([C@@H](C)CO)C(=O)c2cc(-c3cccc(C#N)c3)cnc2O[C@@H]1CN(C)Cc1cccnc1 2.31%
CC=Cc1ccc2n(c1=O)C[C@@H]1N[C@H]2[C@H](C(=O)NC2CCCCC2)[C@H]1CO (mixture of isomers) -2.91%
C[C@@H]1CN([C@@H](C)CO)C(=O)c2cc(NC(=O)c3ccncc3)ccc2O[C@@H]1CN(C)Cc1ccncc1 1.61%
O=C1CN(C(=O)COc2c(F)c(F)cc(F)c2F)c2ccccc2N1 1.81%
C[C@@H]1CCCCO[C@@H](CN(C)C(=O)C2CCCCC2)[C@@H](C)CN([C@H](C)CO)C(=O)c2cc(NC(=O)Nc3cccc4ccccc34)ccc2O1 8.36% [at 10 µM]
O=C(/C=C(\Nc1ccc(Cl)c(C(F)(F)F)c1)c1ccccc1)c1ccccc1 2.8%
O=C(NCc1ccncc1)C1CCCN(S(=O)(=O)c2cc(Cl)ccc2Cl)C1 (centres undefined) 0.229%
Cc1cc(Cl)nc(-n2nc(C)cc2C)n1 1.74%
CCOc1ccccc1CNC(=O)c1cc2occc2n1C 0.09%
CCCCN(C(=O)c1c(-c2ccccc2)noc1C)c1c(N)n(CCC)c(=O)[nH]c1=O -4.5%
COc1ccc(NC(=O)N(C)C[C@@H]2Oc3ncc(C#CC(C)(C)O)cc3C(=O)N([C@H](C)CO)C[C@@H]2C)cc1 -0.198%
O=C(c1ccncc1)N1C[C@@H]2[C@H](c3ccccc31)[C@@H](CO)N2C(=O)CN1CCOCC1 0.53%
CN1c2ccc(-c3ccccc3)cc2[C@@H]2[C@@H](CCN2C(=O)c2ccccc2)[C@H]1CO 12.3%
O=C(NCCC1=CCCCC1)c1ccc(Cl)c(S(=O)(=O)N2CCCCC2)c1 -0.676%
CC(C)CC1C(=O)N(Cc2cn(CC3CCCCC3)nn2)CCS(=O)(=O)N1Cc1ccc(-c2ccc(Cl)cc2)cc1 (centres undefined) 1.57%
CCOC(=O)C1=C(c2ccccc2)NC(=O)NC1c1cc(OC)c(OC)c(OC)c1 (centres undefined) -3.42%
COc1ccc(C)c2sc(N(CCN(C)C)C(=O)c3ccc4ccccc4c3)nc12 -1.89%
CCN(CC)C(=O)Cn1ccc(NC(C)=O)nc1=O 1.58%
C[C@@H]1CCCCO[C@@H](CN(C)S(=O)(=O)c2cn(C)cn2)[C@@H](C)CN([C@H](C)CO)C(=O)c2cc(NS(=O)(=O)c3ccc(Cl)cc3)ccc2O1 5.4%
